The campaign covered roughly 69,000 compounds. About 8,600 (12%) showed an effect of 50% or more. This is one part of a sample in which strong results are shown more often than they occur.

In this assay the test system is Plasmodium berghei. Kind of assay: Screen against P. berghei liver stage (PbLuc), transformed with Luciferase, at 10uM. Particulars: tested at 10 uM. The format is functional, HepG2.
For `CN(Cc1nnc(C2CC2)o1)C1CCN(CCc2cccs2)C1` (configuration not stated), the INHIBITION was 56.7%.
With `Cc1n[nH]c(C2CN(C(=O)COCC(F)(F)F)CCO2)n1` (configuration not stated), the INHIBITION is reported as 32.2%.
Take `CC(=O)NC(CC(=O)Nc1ccc(C)cn1)c1ccccc1` (configuration not stated): the INHIBITION turned out to be 27.6%.
For the compound `O=C(NCc1ccc(CN2CCCC2)cc1)NCc1ccon1`, the INHIBITION is recorded as 20.4%.
As to `O=C(c1ccncc1)N1CCCn2nnc(COCCO)c2C1`, the INHIBITION was 29.8%.
Regarding `CCOC(=O)N1CCN(c2nc(NCCCO)c3ccccc3n2)CC1`, the INHIBITION is listed as 51.3%.
Take `Cc1ccc(N2CC3(CCN(Cc4nccn4C)C3)CC2=O)s1` (configuration not stated): the INHIBITION is recorded as 15.9%.
Take `CC(c1cccc(-c2nccn2CCc2ccccn2)c1)N(C)C` (configuration not stated): the INHIBITION came out at 36.5%.
For `CC(C)Cn1nnnc1SC(C(=O)NCc1cccnc1)C(C)C` (configuration not stated) the value was 16.9%; for `Cc1oncc1C(=O)N1C[C@H](OCc2ccccn2)[C@H]2OCCC[C@H]21`, 15.4%.
`CC(C)(C#N)C(=O)N1CCCC(c2cc(C(F)(F)F)[nH]n2)C1` (configuration not stated): the INHIBITION is reported as 55.5%.
Consider `Cc1ccc(CN2CCc3onc(C(=O)Nc4cccnc4)c3C2)o1`, for which the INHIBITION is -12.2%.
On to `COc1cc(N2C[C@H]3CN(CC(=O)N(C)C)C(=O)[C@H]3C2)ncn1`, for which the INHIBITION was 42.3%.
For `CNS(=O)(=O)CCCN1CCCCCC1c1ccc(C)o1` (configuration not stated), the INHIBITION was 23.3%.
For `Cc1nc(C)n(CC2CN(Cc3cccs3)Cc3nccn3C2)n1` (configuration not stated) the value was 47.4%.
Turning to `COc1cccc(C2=CCN(CCN3CCCC3=O)CC2)c1`, the INHIBITION is 51.7%.
For `COCCN1CCN(CC(=O)N(C)Cc2ccsc2)CC1C` (configuration not stated) the value was -39.2%; for `Cc1ccsc1CN(CCN(C)C)C(=O)c1ccccc1C#N`, 14.6%; for `CS(=O)(=O)c1ccccc1NC(=O)N[C@@H]1c2ccccc2C[C@@H]1O`, 35%.
As to `Cc1ccc(CN2CCn3c(C(=O)N(C)C)cnc3C2)cc1`, the INHIBITION is 41.6%.
On to `O=C1NCC(C(=O)NCc2ccccc2CN2CCOCC2)N1` (configuration not stated), for which the INHIBITION is 15.2%.
In the case of `O=C1NCCN1C1CCN(Cc2nc(-c3ccccc3)no2)CC1`, the INHIBITION was determined as 92.3%.
For `Cc1cc2n(n1)CC(CNC1CCN(c3ccccn3)CC1)CN2` (configuration not stated), the INHIBITION is 31.4%.
For the compound `COCC1c2nnn(C)c2CCN1C(=O)Cc1ccccn1` (configuration not stated), the INHIBITION was -21.3%.
As to `Cn1cnc(S(=O)(=O)N2CCN(CC3CC3)c3ncccc3C2)c1`, the INHIBITION was determined as -22.1%.
For `NC(=O)C1CCN(C(=O)NCc2csc(Br)c2)CC1` the value was 16.9975%; for `CCn1nc(C)c2nc(C)nc(N(C)Cc3ccco3)c21`, 43.3%.
Consider `CS(=O)(=O)c1ccc(-c2nc(C(=O)N3CCCC3)n3ccccc23)cc1`, for which the INHIBITION is -42.9%.
For `Cc1cc(C)nc(Nc2ccc(C3CCCCN3)cn2)n1` (configuration not stated), the INHIBITION is -0.232%.
Regarding `NC(=O)Cn1cc(NC(=O)N2CCSCC2)cn1`, the INHIBITION is on record as -15%.
Consider `O=C(CCC1CCCC1)NCCn1nc(C2CCNC2)c2nccnc21` (configuration not stated), for which the INHIBITION is listed as 67.1%.
With `CN(C[C@@H]1CCC[C@@H]2CN(c3ncccn3)C[C@@H]21)C1CC1` the figure was 38.3%; with `CN(C)C(=O)Cn1c(C2CC2)c(CN2CCSCC2)c2cccnc21`, 23%.
With `NC(=O)C1CN(c2ccc3cc(Br)ccc3n2)CCO1` (configuration not stated) the figure was 37.1%.
As for `O=C(c1cnccn1)N1C[C@@H]2CCN(c3cccnc3)C[C@@H]2C1`, the INHIBITION is on record as 41.6%.
`O=C(c1ccnn1COc1ccc(Cl)cc1)N1CCCC1`: the INHIBITION is 1.45%.
With `O=C(C1CCCO1)N1CCc2onc(-c3ccc(Cl)cc3)c2C1` (configuration not stated), the INHIBITION is 59.1%.
Consider `COCCC(=O)N1CCC2(CCCN2Cc2cccc(Cl)c2)C1` (configuration not stated), for which the INHIBITION turned out to be 47.9%.
As for `CC(=O)N1CCC(n2nccc2-c2cnc(NCCO)nc2)CC1`, the INHIBITION was 33.7%.
With `CC(=O)c1c(F)cccc1N1CCC(C(N)=O)CC1`, the INHIBITION was -13.1%.
With `Cc1nnc(N2CCOC(C)(C(=O)NC3CCCC3)C2)c2ccccc12` (configuration not stated), the INHIBITION is recorded as 4.41%.
`COc1ncc(-c2cc(-c3ccn(C)c3)nc(N)c2C#N)cn1`: the INHIBITION is 29.4%.
With `COc1ccc(C)cc1CNC(=O)C1=NN(c2ccccc2)C(=O)CN1`, the INHIBITION came out at -174%.
On to `COc1cccc(OCC2CCCN(C(=O)CCn3ccnc3)C2)c1` (configuration not stated), for which the INHIBITION was determined as 82.2%.
With `CC(C)(C)C(=O)NCCC(=O)N1CCC(Nc2cccnn2)CC1` the figure was 41.5%; with `Cc1ccc(NC(=O)[C@@H]2C[C@H](C(=O)O)CN(Cc3sccc3C)C2)cn1`, 29.4%; with `Cc1cc(CN(C)c2nc(-c3ccco3)nc3c2CCN(C)CC3)on1`, 30%.
`OC1(Cn2ccc3ccncc32)CCN(Cc2ccccn2)CC1`: the INHIBITION came out at 37%.
Consider `COCC(=O)N1CCCN(Cc2c(C)nc3ccc(Cl)cn23)CC1`, for which the INHIBITION was 73.6%.
For the compound `CCNC(=O)c1cnc(Sc2nccn2C)c(Cl)c1`, the INHIBITION is on record as 62.8%.
Regarding `Cc1nn(C)c2nc(N(C)CCN(C)C)sc12`, the INHIBITION was found to be 39.1%.
Regarding `CCCN1CC[C@@H]2OC[C@H](C(=O)Nc3cccnc3)C[C@@H]2C1`, the INHIBITION was determined as 59.9%.

For the origin of these results see ChEMBL document CHEMBL4513216, “Probing the Open Global Health Chemical Diversity Library for Multistage-Active Starting Points for Next-Generation Antimalarials” (ACS Infect Dis, 2020).
